Drawing on PubChem BioAssay AID1210 (NMMLSC, 2008), this text covers inhibition for 39 compounds.

Calls of active or inactive are those of the source.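 Rule for the calls: active = blocks over 70% of labeled estradiol binding at 10 µM, or over a set limit at 100 nM; inactive = the rest.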

For one assay, the target named is Estrogen receptor beta (Homo sapiens) (UniProt Q92731). As to the kind of experiment: ERbeta ligand binders by competition, primary screen, cell-based, Cos7 ERbeta-GFP, flow cytometry (AID 1210).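 Note: 0% = DMSO vehicle wells and 100% = complete loss of labeled estradiol signal.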 To be noted: fluorescent estrogen binding, at 10 µM, stronger effect = higher value. On the technique in general: A flow cytometer gives signals particle by particle.
Chain of Estrogen receptor beta (Homo sapiens) (Q92731 whole entry, looked up): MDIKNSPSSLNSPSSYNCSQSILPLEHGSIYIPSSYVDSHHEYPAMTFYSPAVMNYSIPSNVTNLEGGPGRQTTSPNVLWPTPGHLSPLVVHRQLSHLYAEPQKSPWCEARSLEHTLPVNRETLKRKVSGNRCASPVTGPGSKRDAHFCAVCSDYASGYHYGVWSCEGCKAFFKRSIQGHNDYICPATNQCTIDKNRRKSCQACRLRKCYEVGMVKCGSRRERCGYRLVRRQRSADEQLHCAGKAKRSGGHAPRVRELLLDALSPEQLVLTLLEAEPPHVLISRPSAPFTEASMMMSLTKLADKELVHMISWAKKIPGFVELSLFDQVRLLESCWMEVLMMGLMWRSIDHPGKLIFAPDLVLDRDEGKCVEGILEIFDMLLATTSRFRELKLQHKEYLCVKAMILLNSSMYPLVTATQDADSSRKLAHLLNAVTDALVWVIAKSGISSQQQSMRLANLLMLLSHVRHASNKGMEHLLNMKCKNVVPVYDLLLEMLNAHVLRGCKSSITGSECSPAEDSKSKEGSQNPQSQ
As usually defined, the inhibition is the relative decrease from the control value, in per cent. Take `CCN1CCc2nc(NC(=O)Cc3ccc4c(c3)OCCO4)sc2C1`: the inhibition is 26% (inactive).
For `CCN(c1ccccc1)S(=O)(=O)c1cc(C(=O)O)ccc1C`, the inhibition is 2% (inactive).
`O=C(O)C1CSC(c2coc3ccccc3c2=O)N1` (stereo not drawn): the inhibition was 26% (inactive).
For `COC(=O)C1=C(O)/C(=C\c2ccc(CNC(=O)C(=O)Nc3ccc(C)c(C)c3)o2)N=C1C`, the inhibition was 42% (inactive).
`COc1ccc(C2C=C(c3ccc(Cl)cc3)Nc3nc(NC(C)=O)nn32)cc1` (stereo not drawn): the inhibition is 16% (inactive).
Turning to `COc1ccc(OC)c(/C=N/c2oc(-c3ccco3)c(-c3ccco3)c2C#N)c1`, the inhibition is 31% (inactive).
In the case of `CCOc1ccccc1C1C(C#N)=C(N)Nc2onc(-c3ccccc3)c21` (stereo not drawn), the inhibition is 5% (inactive).
Take `Clc1ccc(Sc2cc(N3CCOCC3)nc(-c3ccccc3)n2)cc1`: the inhibition was 36% (inactive).
For the compound `COc1ccc(CNC(=O)COC(=O)c2cc(-c3ccco3)nc3ccccc23)cc1`, the inhibition is 18% (inactive).
Take `COC(=O)c1ccccc1NC(=O)c1noc2c1CCC2`: the inhibition was 38% (inactive).
Still for that read-out and setting: for `COc1ccc(OC)c(NC(=O)CSc2nc3ccccc3c3nc4ccccc4n23)c1` the value was 70% (inactive).
Same read-out and setting: the figure for `COc1ccc(NC(=O)CSc2nc3ccccc3c3nc4ccccc4n23)cc1` is 38% (inactive).
The same measure, in the same setting: for `O=C(CSc1nnc(-c2ccc(OC(F)F)cc2)o1)NC(=O)NCc1ccco1` the value was 39% (inactive).
`O=C(Nc1nc(-c2nc3ccccc3s2)cs1)C1COc2ccccc2O1` (stereo not drawn): the inhibition is 19% (inactive).
`O=C(CNc1ccccc1)N/N=C/c1cn(-c2ccccc2)nc1-c1ccccc1`: the inhibition is 53% (inactive).
As for `Cc1ccc(Oc2cc(N3CCOCC3)nc(-c3ccccc3)n2)cc1`, the inhibition is 35% (inactive).
Still for that read-out and setting: for `Cc1ccc(NC(=O)CN2C(=O)S/C(=C/c3ccc(-c4cc(C(=O)O)ccc4C)o3)C2=O)cc1C` the value was 36% (inactive).
In the case of `O=C1N/C(=C\c2ccc(O)cc2)C(=O)c2ccccc21`, the inhibition is 21% (inactive).
On the same count and under the same terms, the figure for `CSc1ccccc1NC(=O)c1noc2c1CCC2` is 26% (inactive); for `O=C(NCCN1CCOCC1)c1cnn2c(-c3ccccc3)cc(-c3ccccc3)nc12` it is 47% (inactive); for `c1ccc(OCc2nnc3sc(C4COc5ccccc5O4)nn23)cc1` (stereo not drawn) it is 29% (inactive).
Take `CC(=O)c1ccc(NC(=S)N2CCC(O)CC2)cc1`: the inhibition is 41% (inactive).
As for `COCc1cc(=O)n2c(-c3ccc(C)cc3)n[nH]c2n1`, the inhibition was 12% (inactive).
For the compound `N#CC1=C(N)OC2=C(CCC/C2=C/c2ccoc2)C1c1ccoc1` (stereo not drawn), the inhibition was 20% (inactive).
Take `COc1ccc(N2C(=O)c3ccccc3NC2c2ccc(OC)c(COc3ccccn3)c2)cc1` (stereo not drawn): the inhibition is 40% (inactive).
In the case of `COc1ccccc1N1CCN(C(=O)c2ccc3nc(-c4ccco4)c(-c4ccco4)nc3c2)CC1`, the inhibition is 60% (inactive).
For `CNc1nnc(-c2cc3cc(Cl)ccc3oc2=O)s1`, the inhibition is 0% (inactive).
On to `Oc1ccc(/C=C/c2nc(-c3ccccc3O)n(-c3ccccc3)n2)cc1`, for which the inhibition is 44% (inactive).
As to `COc1cc(C(C#N)N2N=C(c3ccccc3)CC2c2ccccc2)ccc1O` (stereo not drawn), the inhibition was 54% (inactive).
On to `COc1cc(O)c2c(=O)c3c(OC)c(O)ccc3oc2c1`, for which the inhibition was 41% (inactive).
For `COC(=O)c1cc(-c2c(C)oc3cc(O)ccc3c2=O)c(C)o1`, the inhibition was 12% (inactive).
As to `CC(=O)c1ccc(NCC(=O)N2CCN(c3ccccc3)CC2)cc1`, the inhibition is 72% (active).
Turning to `O=C(CSc1nc2ccccc2c(=O)[nH]1)c1ccc(O)c(O)c1`, the inhibition was 36% (inactive).
As to `COc1cccc2cc3c(=O)n(-c4ccccc4)nc-3oc12`, the inhibition is 70% (inactive).
For `O=C(O)c1cc(-c2ccc(O)cc2)nc2ccccc12`, the inhibition was 57% (inactive).
With `COc1cc2c(cc1O)CC[n+]1cc3c(OC)c(OC)ccc3cc1-2`, the inhibition is 25% (inactive).
`Cc1cnc(C(=O)OCC(=O)c2csc(N3CCCCC3)n2)cn1`: the inhibition was 47% (inactive).
Same read-out and setting: for `CCOc1ccc(Nc2oc(-c3ccccc3Cl)nc2C#N)cc1` the value was 25% (inactive).
On the same count and under the same terms, for `C/C=C(/C(=C/C)c1ccc(O)cc1)c1ccc(O)cc1` the value was 55% (active).

Still in this assay, the particulars now being: fluorescent estrogen binding, ligand binding inhibition, at 0.1 µM, stronger effect = higher value.
`CCN1CCc2nc(NC(=O)Cc3ccc4c(c3)OCCO4)sc2C1` returned an inhibition of 4%.
`CCN(c1ccccc1)S(=O)(=O)c1cc(C(=O)O)ccc1C` showed an inhibition of 13%.
In the case of `O=C(O)C1CSC(c2coc3ccccc3c2=O)N1` (stereo not drawn), the inhibition amounted to 46%.
In turn, `COC(=O)C1=C(O)/C(=C\c2ccc(CNC(=O)C(=O)Nc3ccc(C)c(C)c3)o2)N=C1C` registered an inhibition of 20%.
Compound `COc1ccc(C2C=C(c3ccc(Cl)cc3)Nc3nc(NC(C)=O)nn32)cc1` (stereo not drawn) came in with an inhibition of 21%.
Regarding `COc1ccc(OC)c(/C=N/c2oc(-c3ccco3)c(-c3ccco3)c2C#N)c1`, the inhibition was found to be 31%.
`CCOc1ccccc1C1C(C#N)=C(N)Nc2onc(-c3ccccc3)c21` (stereo not drawn) gave an inhibition of 38%.
`Clc1ccc(Sc2cc(N3CCOCC3)nc(-c3ccccc3)n2)cc1` yielded an inhibition of 18%.
Regarding `COc1ccc(CNC(=O)COC(=O)c2cc(-c3ccco3)nc3ccccc23)cc1`, the inhibition was 8%.
As for `COC(=O)c1ccccc1NC(=O)c1noc2c1CCC2`, the inhibition is 26%.
Still for that read-out and setting: the figure for `COc1ccc(OC)c(NC(=O)CSc2nc3ccccc3c3nc4ccccc4n23)c1` is 16%.
Turning to `COc1ccc(NC(=O)CSc2nc3ccccc3c3nc4ccccc4n23)cc1`, the inhibition was determined as 44%.
The compound `O=C(CSc1nnc(-c2ccc(OC(F)F)cc2)o1)NC(=O)NCc1ccco1` had an inhibition of 44%.
`O=C(Nc1nc(-c2nc3ccccc3s2)cs1)C1COc2ccccc2O1` (stereo not drawn) returned an inhibition of 2%.
Take `O=C(CNc1ccccc1)N/N=C/c1cn(-c2ccccc2)nc1-c1ccccc1`: the inhibition was 48%.
In the case of `Cc1ccc(Oc2cc(N3CCOCC3)nc(-c3ccccc3)n2)cc1`, the inhibition came out at 15%.
The compound `Cc1ccc(NC(=O)CN2C(=O)S/C(=C/c3ccc(-c4cc(C(=O)O)ccc4C)o3)C2=O)cc1C` returned an inhibition of 21%.
`O=C1N/C(=C\c2ccc(O)cc2)C(=O)c2ccccc21` returned an inhibition of 1%.
On the same count and under the same terms, for `CSc1ccccc1NC(=O)c1noc2c1CCC2` the value was 12%; for `O=C(NCCN1CCOCC1)c1cnn2c(-c3ccccc3)cc(-c3ccccc3)nc12`, 21%.
Compound `c1ccc(OCc2nnc3sc(C4COc5ccccc5O4)nn23)cc1` (stereo not drawn) gave an inhibition of 28%.
Turning to `CC(=O)c1ccc(NC(=S)N2CCC(O)CC2)cc1`, the inhibition came out at 23%.
On to `COCc1cc(=O)n2c(-c3ccc(C)cc3)n[nH]c2n1`, for which the inhibition is 39%.
On to `N#CC1=C(N)OC2=C(CCC/C2=C/c2ccoc2)C1c1ccoc1` (stereo not drawn), for which the inhibition is 34%.
`COc1ccc(N2C(=O)c3ccccc3NC2c2ccc(OC)c(COc3ccccn3)c2)cc1` (stereo not drawn): the inhibition was determined as 9%.
For `COc1ccccc1N1CCN(C(=O)c2ccc3nc(-c4ccco4)c(-c4ccco4)nc3c2)CC1`, the inhibition came out at 11%.
Regarding `CNc1nnc(-c2cc3cc(Cl)ccc3oc2=O)s1`, the inhibition was 4%.
The same measure, in the same setting: the figure for `Oc1ccc(/C=C/c2nc(-c3ccccc3O)n(-c3ccccc3)n2)cc1` is 31%.
Still for that read-out and setting: the figure for `COc1cc(C(C#N)N2N=C(c3ccccc3)CC2c2ccccc2)ccc1O` (stereo not drawn) is 5%; for `COc1cc(O)c2c(=O)c3c(OC)c(O)ccc3oc2c1` it is 25%; for `COC(=O)c1cc(-c2c(C)oc3cc(O)ccc3c2=O)c(C)o1` it is 1%.
Still for that read-out and setting: the figure for `CC(=O)c1ccc(NCC(=O)N2CCN(c3ccccc3)CC2)cc1` is 41%; for `O=C(CSc1nc2ccccc2c(=O)[nH]1)c1ccc(O)c(O)c1` it is 14%; for `COc1cccc2cc3c(=O)n(-c4ccccc4)nc-3oc12` it is 12%.
Compound `O=C(O)c1cc(-c2ccc(O)cc2)nc2ccccc12` gave an inhibition of 8%.
`COc1cc2c(cc1O)CC[n+]1cc3c(OC)c(OC)ccc3cc1-2` had an inhibition of 23%.
Compound `Cc1cnc(C(=O)OCC(=O)c2csc(N3CCCCC3)n2)cn1` showed an inhibition of 23%.
The same measure, in the same setting: the figure for `CCOc1ccc(Nc2oc(-c3ccccc3Cl)nc2C#N)cc1` is 43%.
Still for that read-out and setting: the figure for `C/C=C(/C(=C/C)c1ccc(O)cc1)c1ccc(O)cc1` is 85%.
